Data: PubChem BioAssay
The source made the active and inactive calls.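 Rule for the calls, unless noted: active = inhibition at or above 50% at 10 µM; inactive = inhibition below 50%.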

Assays:
[1] = inhibitors of TNFa-induced NFkB p65 translocation, primary screen, imaging, HUVEC, MLSMR starter and 10KST1 sets (AID 438;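 active = inhibition above 20% together with a positive visual image hit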;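 note: compound added about 3h40 before a 20 min TNFalpha stimulation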;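 for inhibition: signal is the nuclear over cytoplasmic p65 intensity ratio per well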); details: HUVEC TNFa-induced p65 nuclear translocation; cell count: measured here: nuclei count (cytotoxicity indicator), at 2.08 µM; inhibition: at 2 µM, stronger effect = higher value, 0% TNFa-plus-vehicle, 100% no-TNFa wells
[2] = inhibitors of mutant huntingtin aggregation, primary screen, imaging, exon1htt(103Q)mCFP cells, high-content imaging (AID 483;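 active = visual image review flags a hit and inhibition of aggregation exceeds 20%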;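 note: compound exposure lasted 3 days before fixation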;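 for nuclei count: percent of the per-plate median nuclei count of sample wells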); details: exon1htt(103Q)mCFP cell line, aggregate imaging, at 2 µM; inhibition of aggregation: stronger effect = higher value; nuclei count: measured here: cell count, toxicity
[3] = inhibitors of E-selectin induction by TNFa, primary screen, imaging, HUVEC, immunofluorescence, MLSMR starter and 10KST1 sets (AID 487;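 active = visually confirmed hit in the image check and inhibition above 20%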;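 for inhibition: signal is fraction of cell area covered by stained E-selectin grains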;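 for nuclei count: 100% = median nuclei count of all wells on the same plate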); details: HUVEC TNFalpha-induced E-selectin immunofluorescence imaging, at 2 µM; inhibition: stronger effect = higher value; nuclei count: measured here: cell number, toxicity
[4] = molecular target: Voltage-gated potassium channel subunit beta-2 (Rattus norvegicus) (UniProt P62483); assay: KvBeta enzyme negative modulators, primary screen, biochemical, NADPH fluorescence (AID 622;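 active = fluorescence slope higher than the sample average by over 3 SD, cut at about -0.22 in these data, passing the limit was not always enough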;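 note: slope of raw intensity against log time taken from 70 to 1610 s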); details: recombinant KvBeta, 4-cyanobenzaldehyde reduction, at 10 µM, stronger effect = higher value
Voltage-gated potassium channel subunit beta-2 (Rattus norvegicus), sequence (P62483 whole entry, looked up): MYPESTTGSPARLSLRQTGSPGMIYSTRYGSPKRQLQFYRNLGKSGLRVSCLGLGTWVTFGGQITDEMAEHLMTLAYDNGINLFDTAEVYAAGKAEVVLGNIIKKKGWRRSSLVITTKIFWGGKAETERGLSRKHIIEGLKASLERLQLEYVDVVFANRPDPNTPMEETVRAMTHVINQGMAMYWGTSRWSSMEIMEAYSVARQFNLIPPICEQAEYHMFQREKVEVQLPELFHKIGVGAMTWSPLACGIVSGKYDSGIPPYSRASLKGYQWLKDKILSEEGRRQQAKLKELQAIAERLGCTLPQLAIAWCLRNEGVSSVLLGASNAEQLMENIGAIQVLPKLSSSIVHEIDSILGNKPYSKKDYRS

[5] = molecular target: Voltage-gated potassium channel subunit beta-2 (Rattus norvegicus) (UniProt P62483); assay: KvBeta positive modulators, primary screen, biochemical, NADPH fluorescence (AID 623;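 active = NADPH fluorescence slope more negative than the mean of all samples by about 3 SD, 99.7% confidence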;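 note: fluorescence intensity change per second fitted from 20 to 320 s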); details: Recombinant KvBeta, NADPH fluorescence decrease slope, 10 min; at 10 µM; stronger effect = lower value
[6] = molecular target: Alpha-2C adrenergic receptor (Homo sapiens) (UniProt P18825); assay: modulators of alpha2C/GIRK thallium flux, primary screen, cell-based, HEK293 alpha2C/GIRK1/2 (AID 624;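 active = fluorescence slope after compound addition differing from the mean of all screened samples at 99.7% confidence, in either direction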;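 note: slope of fluorescence ratio to pre-addition baseline per second over 15 to 24 s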); details: thallium flux BTC fluorescence, at 10 µM, actives lie on both sides
Alpha-2C adrenergic receptor (Homo sapiens), sequence (P18825 whole entry, looked up): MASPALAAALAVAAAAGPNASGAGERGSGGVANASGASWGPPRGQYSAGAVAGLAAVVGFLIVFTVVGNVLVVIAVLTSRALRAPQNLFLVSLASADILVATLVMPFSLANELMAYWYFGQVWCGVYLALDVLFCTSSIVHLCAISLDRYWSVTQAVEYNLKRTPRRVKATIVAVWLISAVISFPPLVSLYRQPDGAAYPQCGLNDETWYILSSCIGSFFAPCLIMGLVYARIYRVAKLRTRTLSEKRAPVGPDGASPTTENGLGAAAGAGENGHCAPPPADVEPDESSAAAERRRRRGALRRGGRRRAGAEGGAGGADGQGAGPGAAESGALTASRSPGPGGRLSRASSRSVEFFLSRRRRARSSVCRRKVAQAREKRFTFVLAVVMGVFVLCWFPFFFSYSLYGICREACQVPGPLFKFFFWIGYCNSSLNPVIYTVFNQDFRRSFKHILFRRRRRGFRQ

[7] = inhibitors of Sendai virus-induced IRF3 signaling, primary screen, TLR/RLR signaling modifier project, cell-based, Sendai virus stimulus, luciferase, 10K MLSCN set (AID 602276); details: HEK293 RL24 IRF3 luciferase reporter, at 10 µM, stronger effect = higher value;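 note: firefly luciferase from ISG56 promoter only with Renilla not read in this screen; 0% = Sendai virus plus DMSO and 100% = medium plus DMSO without virus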
[8] = inhibitors of poly I:C-induced TLR3 signaling, primary screen, cell-based, poly I:C stimulus, luciferase, 10K MLSCN set (AID 602277;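 active = inhibition of the reporter signal at or above 50%; inactive = inhibition below 50%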); details: HEK293-TLR3 RL24 IRF3 luciferase reporter, at 10 µM, stronger effect = higher value

Structure (SMILES) | cell count [1] | inhibition [1] | inhibition of aggregation [2] | nuclei count [2] | inhibition [3] | nuclei count [3] | fluorescence slope [4] | NADPH fluorescence slope [5] | slope [6] | inhibition [7] | inhibition [8]
COC(=O)Cc1cc(=O)[nH]c(Nc2nc3ccccc3o2)n1 | 354 | -1.4% (inactive) | -11.1% (inactive) | 108% | -125% (inactive) | 112% | -0.268 (inactive) | -3.1e-06 (inactive) | 0.00603 (inactive) | -2.52% (inactive) | -64.7% (inactive)
CC1CCCN(C(=O)c2cc3c(-c4ccc(Cl)cc4)nn(C)c3s2)C1 (centres undefined) | 749 | -1.7% (inactive) | -30.1% (inactive) | 104% | -30.2% (inactive) | 111% | -0.607 (inactive) | -5.2e-06 (inactive) | 0.00725 (inactive) | 7.9% (inactive) | 45.2% (inactive)
CCOC(=O)CSc1nc2cccnc2n1-c1ccc(F)cc1 | 328 | -0.2% (inactive) | -28% (inactive) | 110% | -26.8% (inactive) | 111% | -0.444 (inactive) | -1.6e-05 (inactive) | 0.0064 (inactive) | -4.88% (inactive) | 2.83% (inactive)
CC(C)(NC(=O)N1CCCC1)c1cccc(C(C)(C)NC(=O)N2CCCC2)c1 | 366 | -1.8% (inactive) | 34.8% (active) | 92.3% | 21.6% (inactive) | 83.8% | -0.381 (inactive) | 3e-05 (inactive) | 0.00445 (inactive) | 11.4% (inactive) | 30.1% (inactive)
O=C(Nc1ccncc1)c1cccc(F)c1 | 559 | -6.9% (inactive) | -1.2% (inactive) | 95.4% | -13.5% (inactive) | 68.8% | -0.375 (inactive) | -4.9e-05 (inactive) | 0.00567 (inactive) | 12.9% (inactive) | 13.8% (inactive)
Cc1ccc(-c2nnc(SCC(=O)N3c4ccccc4NC(=O)C3(C)C)n2N)cc1 | 809 | -0.7% (inactive) | -26.4% (inactive) | 93.6% | -92% (inactive) | 120% | -0.361 (inactive) | -2.3e-05 (inactive) | 0.00498 (inactive) | -12.6% (inactive) | -5.26% (inactive)
O=C(CSc1nnc(Cc2cccs2)n1Cc1ccco1)Nc1cccc(Cl)c1 | 677 | -3.5% (inactive) | -13.8% (inactive) | 108% | -30.1% (inactive) | 116% | -0.397 (inactive) | 1.1e-05 (inactive) | 0.0045 (inactive) | 13.6% (inactive) | 31.6% (inactive)
CCCCP(=O)(CCCC)c1ccccc1C(=O)O | 404 | -2.2% (inactive) | 12.2% (inactive) | 81.7% | -21.2% (inactive) | 87.7% | -0.421 (inactive) | -9.2e-05 (inactive) | 0.00521 (inactive) | 6.88% (inactive) | 21.9% (inactive)
COc1ccc(NC(=O)CCc2nc(-c3ccccc3F)no2)cc1 | 729 | -1.7% (inactive) | 30% (active) | 94.6% | -8.4% (inactive) | 115% | -0.47 (inactive) | -2.2e-05 (inactive) | 0.00593 (inactive) | 4.66% (inactive) | 10.4% (inactive)
CCCn1c(SCC(=O)N2CCN(c3ccccc3)CC2)nc2ccccc2c1=O | 331 | -8.5% (inactive) | -6.7% (inactive) | 101% | 23.2% (inactive) | 124% | -0.595 (inactive) | 3.4e-07 (inactive) | 0.00536 (inactive) | -9.23% (inactive) | -10.6% (inactive)
CCOC(=O)c1c(C)[nH]c(C)c1C(=O)COC(=O)CNC(=O)c1ccc(OCC)cc1 | 708 | -2.2% (inactive) | 5.2% (inactive) | 63.7% | -19.4% (inactive) | 104% | -0.456 (inactive) | 2.3e-05 (inactive) | 0.00496 (inactive) | 14.3% (inactive) | 28.6% (inactive)
CCOc1ccc(-c2cn(S(=O)(=O)c3cccc4nsnc34)nc2N)cc1 | 316 | -6.1% (inactive) | 8% (inactive) | 107% | -29.1% (inactive) | 66.8% | -0.484 (inactive) | -3.8e-05 (inactive) | 0.00478 (inactive) | 10.6% (inactive) | 28.6% (inactive)
COc1cc2c(c(OC)c1)C(c1ccncc1)CC(=O)N2 (centres undefined) | 624 | -11.6% (inactive) | -25.7% (inactive) | 111% | -42.5% (inactive) | 116% | -0.565 (inactive) | -2.7e-06 (inactive) | 0.0063 (inactive) | -9.07% (inactive) | 3.48% (inactive)
FC(F)(F)c1cc(-c2ccccc2)nc(N2CCCCC2)n1 | 286 | 3.3% (inactive) | 3.7% (inactive) | 100% | -8.9% (inactive) | 105% | -0.578 (inactive) | -3.3e-05 (inactive) | 0.00434 (inactive) | 12.9% (inactive) | 12.8% (inactive)
